Where “and” joins values, the source holds several entries; their conditions need not be identical. Equal entries are not always repeated. Results filed as inconclusive are left out. Where a call stands in place of a potency, no number is given. Calls of active or inactive are those of the source. Unless noted, calls come from the whole dose curve; as a rule, active = well fitted curve in the direction sought with a large enough effect; inconclusive = small, poorly fitted or top-dose-only effect, or another doubt; inactive = no such curve, though single readings can be large; an effect the other way counts as inactive or inconclusive.
Experiments:
[1] = biological target: DNA repair nuclease/redox regulator APEX1 (Homo sapiens) (UniProt P27695); experiment: qHTS Validation Assay for Inhibitors of the Human Apurinic/apyrimidinic Endonuclease 1 (APE1) (AID 1705;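 note: TAMRA fluorescence gain over two minutes as APE1 cuts a quenched THF abasic duplex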)
Chain of DNA repair nuclease/redox regulator APEX1 (Homo sapiens) (P27695 whole entry, looked up): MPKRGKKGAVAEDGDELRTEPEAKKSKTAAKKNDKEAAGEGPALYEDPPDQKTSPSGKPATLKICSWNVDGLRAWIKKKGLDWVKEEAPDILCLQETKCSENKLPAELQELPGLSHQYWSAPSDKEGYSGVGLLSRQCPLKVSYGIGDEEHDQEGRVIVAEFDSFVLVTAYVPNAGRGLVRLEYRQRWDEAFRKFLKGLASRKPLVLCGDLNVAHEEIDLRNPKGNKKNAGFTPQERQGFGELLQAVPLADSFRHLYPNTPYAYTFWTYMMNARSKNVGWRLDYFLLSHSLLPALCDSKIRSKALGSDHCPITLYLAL
In short: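 Human APE1 was preincubated with compound for 15 min at room temperature, then 50 nM (final) THF-abasic double-stranded DNA substrate bearing 5'-TAMRA and 3'-BHQ-2 was added. Incision-driven fluorescence rise (ex 525/em 598 nm) was read kinetically.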

[2] = Counterscreen for APE1 Inhibitors: Fluorescent Dye Displacement Validation Assay (AID 1707)
In short: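 Thiazole Orange displacement from dsDNA: 250 nM ThO with 50 nM TAMRA-labelled abasic-site (tetrahydrofuran) duplex in 50 mM Tris-HCl pH7.5, 50mM NaCl, 2 mM MgCl2, 0.01% Tween-20. Loss of endpoint fluorescence (ex 480 nm, em 540 nm) flags DNA binders.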

[3] = biological target: Endonuclease 4 (Escherichia coli (strain K12)) (UniProt P0A6C1); experiment: Counterscreen for APE1 Inhibitors: qHTS Validation Assay for Inhibitors of Endonuclease IV (AID 1708)
In short: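 E. coli EndoIV at 2 nM final, preincubated 15 min at room temperature with compound, then 50 nM TAMRA/BHQ-2 THF abasic-site duplex added. Buffer: 50 mM Tris-HCl pH 7.5, 50 mM NaCl, 2 mM MgCl2, 1 mM DTT, 0.01% Tween-20. Kinetic fluorescence increase, third minus first read.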

[4] = qHTS for differential inhibitors of proliferation of Plasmodium falciparum line 7G8 (AID 1815);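 note: parasite growth measured after three days of incubation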; note: potency is the fitted concentration of half-maximal effect
[5] = qHTS for differential inhibitors of proliferation of Plasmodium falciparum line GB4 (AID 1816); conditions: Potency: Plasmodium falciparum GB4 proliferation inhibition;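 note: parasite growth measured after 72 h incubation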; note: potency is the fitted concentration of half-maximal effect
[6] = qHTS for differential inhibitors of proliferation of Plasmodium falciparum line 3D7 (AID 1876); note: potency is the fitted concentration of half-maximal effect
[7] = qHTS for differential inhibitors of proliferation of Plasmodium falciparum line D10 (AID 1877);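 note: parasites grown with compound for 72 h before DNA staining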; note: potency is the fitted concentration of half-maximal effect
[8] = qHTS for differential inhibitors of proliferation of Plasmodium falciparum line Dd2 (AID 1882); conditions: Potency: Plasmodium falciparum Dd2 proliferation inhibition; note: nearly all actives have a fitted effect of over 65% in size; note: potency is the fitted concentration of half-maximal effect
In short: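 Dd2-infected erythrocytes (0.3% parasitemia, 2.5% hematocrit final) incubated with compound 72 h at 37 C, 5% CO2; lysed with saponin/Triton buffer containing SYBR Green I, incubated overnight in the dark, then read by fluorescence (485/535 nm). Normalized to 0.29 uM artemisinin and DMSO.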

[9] = qHTS for differential inhibitors of proliferation of Plasmodium falciparum line W2 (AID 1883); conditions: Potency: Plasmodium falciparum W2 proliferation inhibition;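 note: parasites grown with compound for 72 h before lysis and staining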; note: potency is the fitted concentration of half-maximal effect
[10] = qHTS for differential inhibitors of proliferation of Plasmodium falciparum line HB3 (AID 1886); conditions: Potency: Plasmodium falciparum HB3 proliferation inhibition;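 note: parasites grown with compound for 72 h before SYBR Green readout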; note: potency is the fitted concentration of half-maximal effect
[11] = biological target: Alpha-galactosidase A (Homo sapiens) (UniProt P06280); experiment: Counterscreen for Glucocerebrosidase Inhibitors: qHTS Assay for Human alpha-Galactosidase at pH 4.5 (AID 992)
Chain of Alpha-galactosidase A (Homo sapiens) (P06280 whole entry, looked up): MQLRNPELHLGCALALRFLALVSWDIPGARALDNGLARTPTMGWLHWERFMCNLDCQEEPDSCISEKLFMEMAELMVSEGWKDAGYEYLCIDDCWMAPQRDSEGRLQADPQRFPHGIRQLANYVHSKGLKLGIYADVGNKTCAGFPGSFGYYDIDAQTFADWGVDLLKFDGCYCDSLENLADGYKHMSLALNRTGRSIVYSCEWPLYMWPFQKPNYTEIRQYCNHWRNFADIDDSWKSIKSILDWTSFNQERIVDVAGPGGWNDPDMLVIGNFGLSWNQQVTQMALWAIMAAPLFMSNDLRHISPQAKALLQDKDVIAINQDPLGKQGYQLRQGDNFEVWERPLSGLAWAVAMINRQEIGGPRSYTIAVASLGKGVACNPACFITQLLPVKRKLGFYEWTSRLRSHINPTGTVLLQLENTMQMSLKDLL
In short: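 Enzyme at 2 nM final was combined with compound (0.7 nM to 77 uM) and 80 uM 4-methylumbelliferyl alpha-D-galactopyranoside in 50 mM citric acid, 0.005% Tween-20, pH 4.5. After 20 min at room temperature, fluorescence was read (Ex 365/Em 440 nm); AC50 came from Hill fits.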

[12] = biological target: alpha-glucosidase (Oryza sativa, rice) (UniProt Q653V4); experiment: Counterscreen for Glucocerebrosidase Inhibitors: qHTS Assay for Rice alpha-Glucosidase at pH 5.0 (AID 997)
In short: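 Rice alpha-glucosidase (4 nM final) with 400 uM 4-methylumbelliferyl-alpha-D-glucopyranoside in citrate buffer pH 5.0, 20 min at room temperature, stopped at pH 10; fluorescence 365/440 nm, compounds 0.7 nM–77 uM, AC50 from Hill fits.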

[13] = qHTS Assay for Lipid Storage Modulators (AID 1519; calls by dose curve); conditions: Drosophila S3 cells, BODIPY lipid droplet/cell ratio, laser cytometry, cells loaded with oleic acid
In short: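 Cells seeded at 5,000 per well were treated with compounds over a concentration series and loaded with oleic acid (400 uM, as added). Lipid droplet fluorescence (488 nm excitation, 500-530 nm channel) was read by laser-scanning cytometry and normalized to 20 uM Triacsin C.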

[14] = measured here: cell count channel max response
[15] = measured here: lipid channel max response

| SMILES | Potency [1] | outcome [2] | Potency [3] | Potency [4] | Potency [5] | Potency [6] | Potency [7] | Potency [8] | Potency [9] | Potency [10] | outcome [11] | outcome [12] | activity change, negative = inhibition ([13]; at 25.7 µM (top of the series)) | activity change, negative = inhibition ([13]; at 57.5 µM (top of the series)) | max response [13, 14] | max response [13, 15] |
| --- | --- | --- | --- | --- | --- | --- | --- | --- | --- | --- | --- | --- | --- | --- | --- | --- |
| CC(C)(C)NCC(O)c1cc(O)cc(O)c1 (stereo not given) | inactive | inactive | inactive | inactive | inactive | inactive | inactive | inactive | inactive | inactive |  |  |  |  |  |  |
| Cc1scc2c1N(C(=O)CN1CCN(C)CC1)c1ccccc1NC2=O | inactive | inactive | inactive |  |  |  |  | inactive |  |  | inactive | inactive | -2.57% (inactive) | 0.86% (inactive) and 1.7% (inactive) and 0.0907% (inactive) | -8.48% [middle of 4 runs] |  |
| CN1CCN(CC(=O)N2c3ccccc3C(=O)Nc3cccnc32)CC1 | inactive | inactive | inactive | inactive | inactive | inactive |  | inactive | inactive | inactive | inactive | inactive | 1.33% (inactive) | 2.91% (inactive) and 6.38% (inactive) and 1.02% (inactive) |  |  |
| Cc1nc2sccn2c(=O)c1CCN1CCC(=C(c2ccc(F)cc2)c2ccc(F)cc2)CC1 |  | inactive | inactive | 7.08 µM (active) | 10 µM (active) | 11.2 µM (active) | 10 µM (active) | 7.94 µM (active) | 10 µM (active) | 11.2 µM (active) | inactive | inactive |  | -1.04% (inactive) | 26.4% | 25.6% |
| C=CCc1ccccc1OCC(O)CNC(C)C (stereo not given) |  | inactive | inactive | 3.55 µM (active) | 1.58 µM (active) | 10 µM (active) | 12.6 µM (active) | 8.91 µM (active) | 2.24 µM (active) | 11.2 µM (active) |  |  |  | 0.138% (inactive) | 11.7% | 12.4% |
| Nc1c2c(nc3ccccc13)CCCC2O (stereo not given) |  | inactive |  | inactive |  |  | inactive | inactive |  | inactive |  |  |  | 0.679% (inactive) and 0.738% (inactive) | 14.7% and -14.6% | 13.3% and -15.3% |
| COCC(=O)O[C@]1(CCN(C)CCCc2nc3ccccc3[nH]2)CCc2cc(F)ccc2[C@@H]1C(C)C | inactive | inactive |  | 2.24 µM (active) | 0.141 µM (active) | 3.16 µM (active) | 8.91 µM (active) | 1.26 µM (active) | 0.501 µM (active) | 5.01 µM (active) | inactive | inactive |  | -12.5% (inactive) | -3.1% | -16.1% |

— PubChem BioAssay (NCATS)
